The term AC50 denotes the concentration at which the activity in the assay is half-maximal.

The results in this text go back to PubChem BioAssay (EPA / NIEHS).

Calls of active or inactive are those of the source. The calls were made as follows: active = hit-call score of the fitted dose curve at least 0.9, where 1 is the maximum; inactive = score below 0.9.

The target of one assay is Aryl hydrocarbon receptor (Homo sapiens) (UniProt P35869). The assay can be described thus: ATG_Ahr_CIS: Attagene CIS-FACTORIAL HepG2 Assay for human Aryl Hydrocarbon Receptor (Ahr) (AID 2282930). The following applies: HepG2 AhR cis-factorial reporter transcription; actives raise or lower the signal. Summed up: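 HepG2, transient MRTU (cis) transfection, 24 h exposure. RNA → cDNA → PCR → 6-FAM primer extension → HpaI 2 h 37 C → CE. Fit: bidirectional, DMSO baseline.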
Chain of Aryl hydrocarbon receptor (Homo sapiens) (P35869 whole entry, looked up): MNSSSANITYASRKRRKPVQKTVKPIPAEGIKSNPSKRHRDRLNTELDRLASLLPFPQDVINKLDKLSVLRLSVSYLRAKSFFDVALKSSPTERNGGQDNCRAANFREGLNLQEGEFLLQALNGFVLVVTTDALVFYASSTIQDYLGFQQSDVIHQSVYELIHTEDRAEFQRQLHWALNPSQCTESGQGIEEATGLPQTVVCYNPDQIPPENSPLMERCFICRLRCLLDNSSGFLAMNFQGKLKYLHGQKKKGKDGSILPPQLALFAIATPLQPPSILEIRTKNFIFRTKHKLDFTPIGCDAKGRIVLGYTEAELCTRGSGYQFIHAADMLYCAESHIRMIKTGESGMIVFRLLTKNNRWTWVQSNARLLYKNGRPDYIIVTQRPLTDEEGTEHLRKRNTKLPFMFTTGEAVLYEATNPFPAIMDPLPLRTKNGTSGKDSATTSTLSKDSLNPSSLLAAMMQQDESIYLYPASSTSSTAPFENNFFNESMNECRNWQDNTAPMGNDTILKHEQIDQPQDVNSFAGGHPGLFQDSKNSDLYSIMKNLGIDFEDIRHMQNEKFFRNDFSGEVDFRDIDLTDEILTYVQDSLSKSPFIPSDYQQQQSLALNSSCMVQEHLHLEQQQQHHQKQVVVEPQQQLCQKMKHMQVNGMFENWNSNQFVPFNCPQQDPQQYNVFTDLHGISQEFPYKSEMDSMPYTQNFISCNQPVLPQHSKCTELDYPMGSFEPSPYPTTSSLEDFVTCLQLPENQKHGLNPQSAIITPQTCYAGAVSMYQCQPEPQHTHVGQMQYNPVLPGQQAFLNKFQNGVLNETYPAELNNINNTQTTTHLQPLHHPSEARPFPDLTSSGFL
With `Cc1ccc(N=C=O)cc1N=C=O`, the compound was called inactive.
As for `[As]#[In]`, the AC50 is 65 µM (active).
Turning to `CCCCCCCCOC(=O)c1ccc(C(=O)OCCCCCCCC)c(C(=O)OCCCCCCCC)c1`, the call was inactive.
`CCOC(=O)[C@]1(c2ccccc2)Oc2ccccc2[C@@H]1N`: the outcome was inactive.
Turning to `CN(C)C(=O)Nc1ccc(Cl)cc1`, the concentration at half-maximal activity (AC50) is 58.5 µM (active).
As for `Nc1ccc(N=Nc2ccccc2)cc1`, the half-maximal activity concentration (AC50) was 25.4 µM (active).
For `O=P(OCCCl)(OCCCl)OCCCl`, the compound was classed as inactive.
In the case of `CC(C)(C)C(O)(CCc1ccc(Cl)cc1)Cn1cncn1` (stereo not drawn), the AC50 was 52.3 µM (active).
Turning to `CCC12COCN1COC2`, the call was inactive.
As to `N#CC(Br)(Br)C(N)=O`, the concentration at half-maximal activity (AC50) was 55.2 µM (active).
In the case of `COC(=O)c1ccccc1N`, the half-maximal activity concentration (AC50) is 43.8 µM (active).
On to `O=C(N[C@H](c1ccccc1)[C@@H]1CN2CCC1CC2)c1c(Cl)ccc(C(F)(F)F)c1Cl`, for which the outcome was inactive.
In the case of `CN(C)c1ccc(C(=O)c2ccc(N(C)C)cc2)cc1`, the half-maximal activity concentration (AC50) was 65.5 µM (active).
For `O=C(Oc1ccc(Br)cc1)N1CCN2CCC1CC2`, the outcome was inactive.
In the case of `Cc1cc(N=Nc2ccccc2C)ccc1N`, the half-maximal activity concentration (AC50) was 2.99 µM (active).
`OCCCl`: the result was inactive.
Same read-out and setting: in the case of `CC(C)COC(=O)c1ccccc1C(=O)OCC(C)C` it was “inactive”; in that of `Clc1ccc(C(c2ccc(Cl)cc2)C(Cl)(Cl)Cl)cc1`, “inactive”.
For `Clc1ccc(Cl)c(Cl)c1`, the AC50 is 77.8 µM (active).
`O=[N+]([O-])C(Br)(CO)CO`: the compound was called inactive.
Take `OCCOCCO`: the call was inactive.
The same measure, in the same setting: next, `Nc1ccc(Cc2ccc(N)cc2)cc1`: “inactive”.
As to `Nc1cc(Cl)cc(C(=O)O)c1Cl`, the half-maximal activity concentration (AC50) was 58 µM (active).
Regarding `C1=Cc2cccc3cccc1c23`, the outcome was inactive.
`ClCCOCCCl`: the compound was classed as inactive.
`Cc1cccc(N)c1N`: the AC50 was 1.09 µM (active).
For `CC(C)(O)c1cnn2c(-c3ccc(F)c(-c4c(F)cccc4C#N)c3)cnc2n1`, the compound was called inactive.

Tested on in a further assay: not listed separately
The assay can be described thus: ATG_AP_1_CIS: Attagene CIS-FACTORIAL HepG2 Assay for human Activator Protein 1 (AP-1) (AID 2282931). To be noted: HepG2 Attagene cis-factorial AP-1 reporter mRNA; actives raise or lower the signal. The method, boiled down:
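We transfected HepG2 cells transiently with a set of cis-regulated reporter transcription units, dosed them for 24 h, and quantified reporter mRNA via RT-PCR and capillary electrophoresis, scoring gain or loss of signal relative to DMSO.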
As for `Cc1ccc(N=C=O)cc1N=C=O`, the outcome was inactive.
`[As]#[In]`: the result was inactive.
For the compound `CCCCCCCCOC(=O)c1ccc(C(=O)OCCCCCCCC)c(C(=O)OCCCCCCCC)c1`, the result was inactive.
Take `CCOC(=O)[C@]1(c2ccccc2)Oc2ccccc2[C@@H]1N`: the AC50 was 40 µM (active).
On to `CN(C)C(=O)Nc1ccc(Cl)cc1`, for which the compound was classed as inactive.
Turning to `Nc1ccc(N=Nc2ccccc2)cc1`, the outcome was inactive.
Take `O=P(OCCCl)(OCCCl)OCCCl`: the compound was classed as inactive.
Same read-out and setting: in the case of `C=CCc1ccc2c(c1)OCO2` it was “inactive”.
Take `CC(C)(C)C(O)(CCc1ccc(Cl)cc1)Cn1cncn1` (stereo not drawn): the AC50 is 140 µM (active).
For the compound `CCC12COCN1COC2`, the compound was called inactive.
Consider `N#CC(Br)(Br)C(N)=O`, for which the compound was classed as inactive.
As for `COC(=O)c1ccccc1N`, the compound was classed as inactive.
Still for that read-out and setting: in the case of `O=C(N[C@H](c1ccccc1)[C@@H]1CN2CCC1CC2)c1c(Cl)ccc(C(F)(F)F)c1Cl` it was “inactive”.
On to `CN(C)c1ccc(C(=O)c2ccc(N(C)C)cc2)cc1`, for which the compound was called inactive.
Take `O=C(Oc1ccc(Br)cc1)N1CCN2CCC1CC2`: the compound was classed as inactive.
Same read-out and setting: next, `Cc1cc(N=Nc2ccccc2C)ccc1N`: “inactive”; `OCCCl`: “inactive”.
Consider `CC(C)COC(=O)c1ccccc1C(=O)OCC(C)C`, for which the half-maximal activity concentration (AC50) is 70.3 µM (active).
As for `Clc1ccc(C(c2ccc(Cl)cc2)C(Cl)(Cl)Cl)cc1`, the AC50 is 51.4 µM (active).
For `Clc1ccc(Cl)c(Cl)c1`, the outcome was inactive.
On to `O=[N+]([O-])C(Br)(CO)CO`, for which the AC50 was 25.2 µM (active).
With `OCCOCCO`, the AC50 was 0.00963 µM (active).
For the compound `Nc1ccc(Cc2ccc(N)cc2)cc1`, the compound was called inactive.
`Nc1cc(Cl)cc(C(=O)O)c1Cl`: the call was inactive.
On to `C1=Cc2cccc3cccc1c23`, for which the compound was called inactive.
As to `ClCCOCCCl`, the call was inactive.
For the compound `Cc1cccc(N)c1N`, the concentration at half-maximal activity (AC50) is 30.5 µM (active).
On to `CC(C)(O)c1cnn2c(-c3ccc(F)c(-c4c(F)cccc4C#N)c3)cnc2n1`, for which the AC50 is 67.1 µM (active).

Tested on in the next assay: not listed separately
Put plainly: ATG_AP_2_CIS: Attagene CIS-FACTORIAL HepG2 Assay for human Activator Protein 2 (AP-2) (AID 2282932). The following applies: HepG2 AP-2 cis-reporter, Attagene transcription factor profiling; actives raise or lower the signal. Summed up:
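Step one: transient transfection of HepG2 with reporter transcription units. Step two: 24 h chemical exposure. Step three: RNA extraction, RT-PCR, labelled fragment analysis by capillary electrophoresis; DMSO serves as baseline.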
`Cc1ccc(N=C=O)cc1N=C=O`: the result was inactive.
As for `[As]#[In]`, the call was inactive.
As to `CCCCCCCCOC(=O)c1ccc(C(=O)OCCCCCCCC)c(C(=O)OCCCCCCCC)c1`, the result was inactive.
As for `CCOC(=O)[C@]1(c2ccccc2)Oc2ccccc2[C@@H]1N`, the AC50 is 55.1 µM (active).
`CN(C)C(=O)Nc1ccc(Cl)cc1`: the outcome was inactive.
Turning to `Nc1ccc(N=Nc2ccccc2)cc1`, the AC50 was 169 µM (active).
Regarding `O=P(OCCCl)(OCCCl)OCCCl`, the outcome was inactive.
`C=CCc1ccc2c(c1)OCO2`: the compound was called inactive.
Regarding `CC(C)(C)C(O)(CCc1ccc(Cl)cc1)Cn1cncn1` (stereo not drawn), the compound was classed as inactive.
Consider `CCC12COCN1COC2`, for which the result was inactive.
For `N#CC(Br)(Br)C(N)=O`, the compound was classed as inactive.
Same read-out and setting: in the case of `COC(=O)c1ccccc1N` it was “inactive”; in that of `O=C(N[C@H](c1ccccc1)[C@@H]1CN2CCC1CC2)c1c(Cl)ccc(C(F)(F)F)c1Cl`, “inactive”; in that of `CN(C)c1ccc(C(=O)c2ccc(N(C)C)cc2)cc1`, “inactive”.
Still for that read-out and setting: in the case of `O=C(Oc1ccc(Br)cc1)N1CCN2CCC1CC2` it was “inactive”.
The same measure, in the same setting: in the case of `Cc1cc(N=Nc2ccccc2C)ccc1N` it was “inactive”; in that of `OCCCl`, “inactive”.
With `CC(C)COC(=O)c1ccccc1C(=O)OCC(C)C`, the call was inactive.
Consider `Clc1ccc(C(c2ccc(Cl)cc2)C(Cl)(Cl)Cl)cc1`, for which the call was inactive.
For the compound `Clc1ccc(Cl)c(Cl)c1`, the compound was called inactive.
`O=[N+]([O-])C(Br)(CO)CO`: the compound was called inactive.
For `OCCOCCO`, the result was inactive.
As to `Nc1ccc(Cc2ccc(N)cc2)cc1`, the outcome was inactive.
For `Nc1cc(Cl)cc(C(=O)O)c1Cl`, the call was inactive.
With `C1=Cc2cccc3cccc1c23`, the compound was classed as inactive.
For `ClCCOCCCl`, the compound was classed as inactive.
Turning to `Cc1cccc(N)c1N`, the compound was classed as inactive.
Consider `CC(C)(O)c1cnn2c(-c3ccc(F)c(-c4c(F)cccc4C#N)c3)cnc2n1`, for which the outcome was inactive.
